Here are results for 21 compounds from PubChem BioAssay (EPA / NIEHS).

Test [1] is described as follows: ATG_TCF_b_cat_CIS: Attagene CIS-FACTORIAL HepG2 Assay for human T-Cell-Factor with beta-catenin (TCF/b-cat) (AID 2282965). Particulars: HepG2 TCF/beta-catenin cis-reporter transcription, actives raise or lower the signal. The method, boiled down: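 Endogenous TCF/LEF activity read as reporter transcript level via RT-PCR and capillary electrophoresis fluorescence in transfected HepG2, 24 h exposure; gain or loss of signal fitted against DMSO controls.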

A short description of test [2]: ATG_TAL_CIS: Attagene CIS-FACTORIAL HepG2 Assay for human TAL Basal Promoter (AID 2282966).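 Also: background control endpoint measuring basal TAL promoter reporter mRNA not a specific factor.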 The settings on record: HepG2 Attagene cis-factorial TAL promoter reporter; actives raise or lower the signal. In a few lines:
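Transiently transfected HepG2 (cis-regulated reporter units), 24 h treatment, mRNA read by fluorescent CE after RT-PCR; bidirectional fit, DMSO baseline.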

The nature of test [3]: ATG_TGFb_CIS: Attagene CIS-FACTORIAL HepG2 Assay for human Transforming Growth Factor (TGF) (AID 2282967). Particulars: HepG2 Attagene CIS TGFb reporter, mRNA transcription; actives raise or lower the signal. In a few lines: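 Endogenous TGFB1-linked transcription factor activity read as reporter mRNA via RT-PCR and capillary electrophoresis, 24 h after dosing transiently transfected HepG2 cells. Gain or loss of signal fitted relative to DMSO.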

Test [4] in a line: ATG_VDRE_CIS: Attagene CIS-FACTORIAL HepG2 Assay for human Vitamin D Receptor Element (VDRE) (AID 2282968). The settings on record: HepG2 VDRE cis-reporter transcription, actives raise or lower the signal. In a few lines:
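Readout is VDRE-driven reporter mRNA reflecting endogenous factor activity in human HepG2 cells, sampled 24 h post-dose. Quantification used labelled RT-PCR products separated by capillary electrophoresis; bidirectional analysis relative to DMSO.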

Test [5] concerns the target Nuclear receptor subfamily 1 group I member 3 (Homo sapiens) (UniProt Q14994). The experiment in a line: ATG_CAR_TRANS: Attagene TRANS-FACTORIAL HepG2 Assay for human Constitutive Androstane Receptor (CAR) (AID 2282969; active = hit-call score of the fitted dose curve at least 0.9, where 1 is the maximum;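 also: activators raise reporter mRNA above DMSO so AC50 marks induction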). Particulars: HepG2 Attagene TRANS-FACTORIAL CAR reporter. The method, boiled down: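 Signal is reporter mRNA induction relative to DMSO, measured 24 h after dosing by RT-PCR with fluorescent primer extension and capillary electrophoresis. Human HepG2 liver cells carried transiently transfected chimeric NR-Gal4/GAL4-UAS reporter constructs.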

Test [6] deals with Estrogen receptor (Homo sapiens) (UniProt P03372). Kind of test: ATG_ERa_TRANS: Attagene TRANS-FACTORIAL HepG2 Assay for human Estrogen Receptor alpha (ERa) (AID 2282970; active = hit-call score of the fitted dose curve at least 0.9, where 1 is the maximum). The settings on record: HepG2 Attagene TRANS ERa GAL4 reporter, mRNA. In a few lines: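 One of 30 multiplexed endpoints from a HepG2 TRANS system, this one reports ERa-Gal4-driven reporter mRNA. Transcripts were quantified 24 hours post-dosing by fluorescent RT-PCR and capillary electrophoresis, with activity scored as induction over DMSO.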

Test [7] has as its target X-box-binding protein 1 (Homo sapiens) (UniProt P17861). The experiment in a line: ATG_Xbp1_CIS: Attagene CIS-FACTORIAL HepG2 Assay for human X-box Binding Protein 1 (XBP1) (AID 2282972). The settings on record: HepG2 XBP1 cis-element reporter, Attagene multiplex; actives raise or lower the signal. In a few lines:
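Reporter transcripts were quantified by RT-PCR with fluorescent primer extension and capillary electrophoresis after 24 h chemical exposure. Cells: transiently transfected HepG2 carrying cis-regulated reporter constructs; data fitted bidirectionally relative to DMSO.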

A short description of test [8]: ATG_M_19_TRANS: Attagene TRANS-FACTORIAL HepG2 Assay for M19 Transcription Factor (Internal Marker) (AID 2282974; active = hit-call score of the fitted dose curve at least 0.9, where 1 is the maximum). The settings on record: HepG2 Attagene TRANS-FACTORIAL M19 internal marker reporter. In a few lines:
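After transfection of HepG2 with GAL4-UAS-driven reporter constructs, cells are dosed for 24 h. Total RNA is reverse-transcribed, reporter sequences PCR-amplified and labelled, then HpaI-digested and sized by capillary electrophoresis.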

Test [9] has as its target Androgen receptor (Homo sapiens) (UniProt P10275). Kind of test: ATG_AR_TRANS: Attagene TRANS-FACTORIAL HepG2 Assay for human Androgen Receptor (AR) (AID 2282973; active = hit-call score of the fitted dose curve at least 0.9, where 1 is the maximum). The settings on record: HepG2 Attagene TRANS-FACTORIAL AR reporter transcription. In a few lines:
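HepG2 cells transiently transfected with multiplexed GAL4-UAS reporter units and chimeric NR-Gal4 fusion; 24 h compound exposure. Reporter mRNA measured by RT-PCR, 6-FAM labelling, HpaI digestion and capillary electrophoresis; gain-of-signal fitted relative to DMSO baseline.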

Test [10] can be described thus: ATG_Hpa5_TRANS: Attagene TRANS-FACTORIAL HepG2 Assay for human GAL4-Hpa5 Hepatocyte Transcription Factor Basal Promoter (AID 2282975; active = hit-call score of the fitted dose curve at least 0.9, where 1 is the maximum;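 also: hits are increases in reporter mRNA over DMSO baseline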). The settings on record: HepG2 Attagene GAL4-Hpa5 transcription reporter. The method, boiled down: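 Gain-of-signal versus DMSO is fitted for reporter mRNA quantified by RT-PCR and capillary electrophoresis after 24 h exposure. This endpoint is an internal background marker in transiently transfected HepG2 cells carrying GAL4-UAS reporter units.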

As usually defined, the AC50 is the concentration giving half of the maximal activity seen.

“And” between values parts separate entries of the source, which are not always exact repeats. Equal values may be shown once. Records with an inconclusive call do not appear. More than one record can exist for a structure, and the calls need not agree. The source made the active and inactive calls. The calls were made as follows, unless noted: active = hit-call score of the fitted dose curve at least 0.9, where 1 is the maximum; inactive = score below 0.9.

Sequence of Androgen receptor (Homo sapiens) (P10275 whole entry, looked up, the tested form may be a part): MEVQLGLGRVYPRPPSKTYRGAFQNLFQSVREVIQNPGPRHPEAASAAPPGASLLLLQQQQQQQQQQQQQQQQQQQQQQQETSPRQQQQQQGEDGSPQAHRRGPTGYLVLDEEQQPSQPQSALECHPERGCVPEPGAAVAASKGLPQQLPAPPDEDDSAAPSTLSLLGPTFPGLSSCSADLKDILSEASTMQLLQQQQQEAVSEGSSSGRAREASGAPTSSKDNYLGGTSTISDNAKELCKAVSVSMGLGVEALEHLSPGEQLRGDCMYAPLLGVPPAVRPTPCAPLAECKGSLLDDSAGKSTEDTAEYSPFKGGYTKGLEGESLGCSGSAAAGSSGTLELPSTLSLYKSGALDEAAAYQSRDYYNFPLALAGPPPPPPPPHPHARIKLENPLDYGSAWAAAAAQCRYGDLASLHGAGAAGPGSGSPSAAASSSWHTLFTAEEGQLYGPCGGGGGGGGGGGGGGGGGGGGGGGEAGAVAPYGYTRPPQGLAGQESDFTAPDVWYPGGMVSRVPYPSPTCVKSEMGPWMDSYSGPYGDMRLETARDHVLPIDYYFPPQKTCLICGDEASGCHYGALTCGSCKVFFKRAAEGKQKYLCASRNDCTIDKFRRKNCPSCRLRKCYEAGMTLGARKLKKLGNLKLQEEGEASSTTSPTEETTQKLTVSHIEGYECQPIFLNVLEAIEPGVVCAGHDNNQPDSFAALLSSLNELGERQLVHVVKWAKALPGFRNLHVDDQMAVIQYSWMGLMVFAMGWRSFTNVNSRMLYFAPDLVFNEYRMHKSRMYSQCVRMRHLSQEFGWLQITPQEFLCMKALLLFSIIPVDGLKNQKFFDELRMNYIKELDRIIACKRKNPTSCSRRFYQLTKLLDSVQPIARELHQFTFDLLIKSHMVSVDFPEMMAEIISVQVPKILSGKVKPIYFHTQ
Sequence of Nuclear receptor subfamily 1 group I member 3 (Homo sapiens) (Q14994 whole entry, looked up, the tested form may be a part): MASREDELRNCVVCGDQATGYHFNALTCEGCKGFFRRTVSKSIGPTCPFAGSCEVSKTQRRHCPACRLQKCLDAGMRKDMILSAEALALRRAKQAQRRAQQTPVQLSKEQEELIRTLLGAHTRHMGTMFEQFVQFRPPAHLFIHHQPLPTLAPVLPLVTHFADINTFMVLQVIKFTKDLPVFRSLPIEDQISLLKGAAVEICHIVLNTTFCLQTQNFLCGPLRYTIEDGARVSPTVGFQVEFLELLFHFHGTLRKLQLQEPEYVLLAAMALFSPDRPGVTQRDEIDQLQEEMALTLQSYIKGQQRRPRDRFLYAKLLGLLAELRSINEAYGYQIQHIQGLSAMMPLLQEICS
Sequence of Estrogen receptor (Homo sapiens) (P03372 whole entry, looked up, the tested form may be a part): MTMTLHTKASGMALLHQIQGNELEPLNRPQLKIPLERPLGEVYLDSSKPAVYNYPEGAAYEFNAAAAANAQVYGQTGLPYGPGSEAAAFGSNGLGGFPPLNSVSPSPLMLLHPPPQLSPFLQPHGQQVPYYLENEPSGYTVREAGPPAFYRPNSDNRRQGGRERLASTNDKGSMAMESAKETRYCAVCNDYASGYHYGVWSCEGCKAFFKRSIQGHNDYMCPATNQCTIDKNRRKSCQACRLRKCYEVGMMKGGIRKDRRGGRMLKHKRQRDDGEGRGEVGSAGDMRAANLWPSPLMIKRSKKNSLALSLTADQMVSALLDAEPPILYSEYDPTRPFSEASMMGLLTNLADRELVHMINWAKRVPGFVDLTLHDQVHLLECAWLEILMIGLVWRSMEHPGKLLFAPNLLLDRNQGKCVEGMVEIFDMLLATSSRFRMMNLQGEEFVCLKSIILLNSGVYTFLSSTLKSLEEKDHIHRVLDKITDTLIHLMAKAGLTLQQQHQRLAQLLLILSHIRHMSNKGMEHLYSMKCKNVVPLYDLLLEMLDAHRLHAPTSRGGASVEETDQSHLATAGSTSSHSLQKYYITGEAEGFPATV
Sequence of X-box-binding protein 1 (Homo sapiens) (P17861 whole entry, looked up): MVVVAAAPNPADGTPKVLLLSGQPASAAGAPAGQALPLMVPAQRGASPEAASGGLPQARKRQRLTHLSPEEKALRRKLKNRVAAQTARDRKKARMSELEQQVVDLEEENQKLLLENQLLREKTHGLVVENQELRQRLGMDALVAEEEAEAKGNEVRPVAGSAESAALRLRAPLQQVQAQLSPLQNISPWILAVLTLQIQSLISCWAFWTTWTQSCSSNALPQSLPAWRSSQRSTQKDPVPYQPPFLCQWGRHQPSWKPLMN

On to `Clc1ccccc1-c1nnc(-c2ccccc2Cl)nn1`, for which the call in test [1], in test [2], in [3], in test [4], in test [5] and in [6] was inactive. Besides, the call in [7] and in test [8] was inactive.

`C#CCN1C(=O)COc2cc(F)c(N3C(=O)C4=C(CCCC4)C3=O)cc21`: the outcome in test [1], in test [2], in test [3], in test [4], in test [5] and in [6] was inactive. Also, the compound was classed as inactive in test [7], in [9], in test [8] and in [10].

For the compound `O=C1c2ccccc2C(=O)N1SC(Cl)(Cl)Cl`, the call in [1], in test [2], in test [3], in test [4], in test [5] and in test [6] was inactive. Also, the call in [7], in test [8] and in test [10] was inactive.

Turning to `O=S(=O)(O)C(F)(F)C(F)(F)C(F)(F)C(F)(F)C(F)(F)C(F)(F)C(F)(F)C(F)(F)F`, the compound was called inactive in test [1], in test [2], in test [3], in [4], in test [7] and in test [8]. In test [10], the compound was called inactive. Besides, the AC50 in test [3] was 62.2 µM (active) [middle of 9 runs]; in test [8], 100 µM (active).

With `N#CN`, the compound was called inactive in test [1], in test [2], in test [3], in test [4], in test [5] and in test [6]. The result in test [7] was inactive.

Take `COP(=S)(OC)Oc1ccc([N+](=O)[O-])cc1`: the result in test [1], in test [2], in [3], in test [4], in test [5] and in test [6] was inactive. Besides, the compound was classed as inactive in [7] and in [8].

Turning to `CC1(C)C(C=C(Cl)Cl)C1C(=O)OC(C#N)c1ccc(F)c(Oc2ccccc2)c1` (centres undefined), the compound was called inactive in test [1], in test [2], in [3], in test [5], in test [6] and in test [7]. The result in [8] and in test [10] was inactive. Besides, the AC50 in test [4] is 8.85 µM (active).

With `CCOC1Oc2ccc(OS(C)(=O)=O)cc2C1(C)C` (centres undefined), the compound was classed as inactive in test [1], in [2], in test [3], in test [5], in [7] and in test [9]. Further, the compound was called inactive in test [8]. The figures for the AC50 in [4] and in test [6] were 25.7 µM (active) and 25.4 µM (active), respectively.

Take `O=C(Nc1ccccc1)Nc1cnns1`: the compound was called inactive in [1], in test [2], in test [3], in [5], in [6] and in test [8]. Besides, the results for the AC50 in test [4] and in test [7] were 50 µM (active) and 77.6 µM (active), respectively.

On to `CC(C)(C)C(O)/C(=C\c1ccc(Cl)cc1Cl)n1cncn1` (centres undefined), for which the outcome in test [1], in [2], in test [3], in [4], in test [5] and in [6] was inactive. Further, the result in test [7] and in [8] was inactive.

For `O=C(O)C(F)(F)C(F)(F)C(F)(F)C(F)(F)C(F)(F)C(F)(F)C(F)(F)F`, the AC50 in test [1] is 221 µM (active) and 231 µM (active). In addition, the call in [1], in test [2], in [3], in [4], in test [7] and in test [8] was inactive.

With `N#Cc1c(Cl)c(Cl)c(Cl)c(C#N)c1Cl`, the compound was called inactive in test [1], in test [2], in test [3], in test [5], in test [6] and in [7]. In addition, the compound was called inactive in [8] and in [10]. Besides, the AC50 in test [4] is 0.267 µM (active).

As to `COc1cc(OC)nc(NC(=O)NS(=O)(=O)c2cc(NC=O)ccc2C(=O)N(C)C)n1`, the call in [1], in [2], in test [3], in [4], in test [5] and in test [6] was inactive. Moreover, the call in test [7], in test [9] and in test [8] was inactive.

Consider `CCCN(CCC)c1c([N+](=O)[O-])cc(C(F)(F)F)cc1[N+](=O)[O-]`, for which the compound was called inactive in test [1], in test [2], in test [3], in [5], in test [7] and in test [8]. Besides, in test [10], the compound was classed as inactive. In addition, the AC50 in test [4] is 13.4 µM (active); in test [6], 35.9 µM (active).

With `CCOCN(C(=O)CCl)c1c(C)cccc1CC`, the outcome in test [1], in test [2], in [3], in test [4], in [5] and in test [6] was inactive. For the same compound, the compound was called inactive in [7] and in test [8].

For `O=[N+]([O-])/N=C1\NCCN1Cc1ccc(Cl)nc1`, the outcome in test [1], in [2], in [3], in test [4], in [5] and in [6] was inactive. For the same compound, the call in test [7], in test [9] and in [10] was inactive.

For `O=[N+]([O-])c1c(Cl)c(Cl)c(Cl)c(Cl)c1Cl`, the results for the half-maximal activity concentration (AC50) in [1], in test [4] and in test [6] were 29 µM (active), 50 µM (active) and 50 µM (active), respectively. The call in test [2], in test [3], in test [5], in test [7], in test [8] and in test [10] was inactive.

For the compound `Cc1cc(C)nc(NC(=O)NS(=O)(=O)c2ccccc2C(=O)OC2COC2)n1`, the call in test [1], in test [2], in [3], in test [5], in test [6] and in [7] was inactive. For the same compound, the AC50 in test [4] is 50 µM (active).

As for `Oc1cc(Cl)ccc1Oc1ccc(Cl)cc1Cl`, the AC50 in test [1] is 11.1 µM (active) and 19.2 µM (active) and 14.4 µM (active); in test [2], 11.1 µM (active); in test [4], 8.06 µM (active) [middle of 6 runs]; in test [7], 11.3 µM (active) [middle of 7 runs]. Further, the compound was classed as inactive in test [1], in test [2], in [3], in test [4], in test [5] and in test [7]. In addition, the compound was classed as inactive in test [8].

With `COC(=O)c1ccccc1CS(=O)(=O)NC(=O)Nc1nc(OC)cc(OC)n1`, the outcome in [1], in [2], in test [3], in test [4], in test [5] and in [6] was inactive. Also, the call in test [7] was inactive.

Take `Oc1ccc(Cl)cc1Cc1ccccc1`: the AC50 was 16.4 µM (active) in test [1]; 7.32 µM (active) and 11.2 µM (active) and 15.9 µM (active) in [7]. Moreover, the compound was classed as inactive in test [1], in test [2], in test [3], in [5], in [7] and in test [9]. Also, the result in test [8] was inactive.
